IDE act = IDE (human) activation, cell-based. P14735. HEK cells, FAbeta-B cleavage, fluorescence polarization; 0% vehicle, 100% cell-free pure enzyme wells. activation, % at 5.96 µM. 340,000 compounds, 0.073% hits. AID 493087;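 active means activation above the mean of all tested compounds plus 3 SD, set per screening campaign, cut at about 17% in these data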
PKA-R1A activ = activators of PKA-R1A complex. activation, % at 11.4 µM. 340,000 compounds, 0.083% hits. PKA-R1A dissociation, Cy5-IP20 fluorescence polarization; scaled: DMSO 0%, 113 µM cGMP 100%. AID 504707. P00514+P68181;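 active means percent activation above the mean of all tested compounds plus 3 SD, cut at about 19% in these data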;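 further: higher means more PKAc released from R1A so a rise in polarization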
PKA-R2B activ = activators of human PKA-R2B complex; PKA-R2B holoenzyme dissociation, Cy5-IP20 fluorescence polarization; R2B truncated from residue 108, S112A mutant; 0% DMSO only, 100% 113 µM cGMP; activation, % at 11.4 µM; 340,000 compounds, 0.079% hits; AID 504700;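 active means activation above a cutoff set at the mean over all compounds plus 3 SD, cut at about 18% in these data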;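 further: higher means more holoenzyme dissociation and a rise in polarization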
Target sequence (P31323 whole entry, looked up, other chains not shown, the tested form may be a part): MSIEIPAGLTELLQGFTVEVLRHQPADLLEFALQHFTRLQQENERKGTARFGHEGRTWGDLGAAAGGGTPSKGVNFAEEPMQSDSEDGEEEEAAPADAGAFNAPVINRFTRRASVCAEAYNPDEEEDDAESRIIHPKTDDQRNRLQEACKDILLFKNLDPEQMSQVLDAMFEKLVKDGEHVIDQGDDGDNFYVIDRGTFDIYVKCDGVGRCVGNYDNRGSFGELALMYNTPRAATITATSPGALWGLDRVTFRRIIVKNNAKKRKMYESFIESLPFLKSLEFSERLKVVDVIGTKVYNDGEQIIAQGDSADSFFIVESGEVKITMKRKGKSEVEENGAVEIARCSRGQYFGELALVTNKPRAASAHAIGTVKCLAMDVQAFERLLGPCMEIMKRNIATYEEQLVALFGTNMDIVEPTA
IDE inh = cellular human IDE inhibition | 320,000 compounds, 0.41% hits | inhibition, % at 5.59 µM | P14735 | HEK cells, FAbetaB cleavage, fluorescence polarization;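 active means percent inhibition above the average of all tested compounds plus 3 SD, set per screening campaign, cut at about 16% in these data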;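 further: IDE supplied by intact live HEK cells; FP after avidin binding of uncleaved biotin substrate so inhibition keeps polarization high; 0% = DMSO wells and 100% = 60 µM reference IDE inhibitor Ii1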
Rin1-Abl PPI inh = inhibitors of human Rin1-Abl protein interaction | AID 588664 | TR-FRET Rin1/Abl binding, biochemical | P00519+Q13671 | inhibition, % at 7.35 µM | 360,000 compounds, 0.4% hits; in the data active means inhibition above about 5%, passing the limit was not always enough
E coli Lon inh = E. coli protease La inhibition; P0A9M0; purified E. coli Lon protease, fluorescence polarization; inhibition, % at 7.94 µM; 360,000 compounds, 0.42% hits; AID 602123; in the data active means inhibition above about 13%, passing the limit was not always enough;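 further: 0% = enzyme with probe and DMSO and 100% = no enzyme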
Rin1 Abl conf = Rin1-Abl interaction inhibition confirmation; shares compounds with Rin1-Abl PPI inh; TR-FRET Rin1-Abl binding, purified proteins; 1,300 compounds, 49% hits; AID 602124; inhibition, % at 7.35 µM
GFP quench = quenches GFP fluorescence, counter-screen for Rin1-Abl inhibitors. inhibition, % at 6.75 µM. 1,300 compounds, 8.5% hits. shares compounds with Rin1-Abl PPI inh. inhibitors/quenchers counterscreen. AID 602125;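 further: ABL1-eGFP fusion protein alone without its partner RIN1-SBP; 0% = protein with vehicle and 100% = wells lacking protein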
The depositor's hits bear a star; / = no result given; ! = not active in a repeat. Compounds with a hit are over-represented: about 1.3% of the library has one in this group of screens. Unless noted, no stated cut-off is given here; in the data, active means inhibition above about 6.5%; inactive means the rest.

SMILES | IDE act | PKA-R1A activ | PKA-R2B activ | IDE inh | Rin1-Abl PPI inh | E coli Lon inh | Rin1 Abl conf | GFP quench
CCC1(c2ccccc2)NC(=O)N(CC(=O)Nc2ccc3c(c2)CCC3)C1=O (stereo unspecified) | / | 7 | 2 | / | -1 | -9 | / | /
Cc1cc(-c2nn(-c3ccccc3F)cc2CN2CCCC(O)C2)c(C)s1 (stereo unspecified) | 3 | -5 | -3 | -2 | 5.7* | -4 | 1 | 0
Cc1nc2ccccc2n1Cc1ccc(Br)cc1 | 9 | 6 | 4 | 5 | 2 | -5 | / | /
Cc1cc(C(=O)NCCN2CCCCC2C)n(-c2ccccc2)n1 (stereo unspecified) | 0 | 7 | -8 | 3 | -1 | 2 | / | /
CCC(C)NS(=O)(=O)c1ccc(S(=O)(=O)N(CC(=O)Nc2ccccc2)Cc2ccco2)cc1 (stereo unspecified) | 7 | 8 | -3 | -1 | 4.8* | -2 | 0 | 0
Cc1ccc(C)c(SCC(=O)OCC(=O)Nc2ncc(C(F)(F)F)cc2Cl)c1 | -2 | -17 | -11 | -4 | 9.1* | 5 | 0 | 0
Cn1c(-c2ccc3c(c2)OCO3)c(C(=O)O)c(=O)c2ccccc21 | 5 | 5 | -12 | 1 | -2 | -4 | / | /
O=C(CCCC(=O)N/N=C\c1ccccn1)N/N=C\c1ccccn1 | -1 | 12 | 1 | -3 | -1 | -7 | / | /
CCCCn1c(NC(=O)c2ccccc2)c(C#N)c2nc3ccccc3nc21 | -4 | -1 | -12 | / | 12* | -13 | 6 | 2
C=CCc1ccccc1OCC(O)CN1CCN(c2ccccc2OC)CC1 (stereo unspecified) | 1 | -1 | 1 | -9 | 7.4*! | 1 | -1 | 0
CCOC(=O)NC(=O)COC(=O)CCCc1nc2ccccc2s1 | 7 | -3 | 5 | 0 | 5.4* | 10 | -1 | -2
CC(=O)Oc1ccc2c(=O)c(Oc3ccccc3)coc2c1OC(C)=O | 6 | -18 | -12 | 1 | 5.5* | 2 | 1 | 4
COc1ccc(CN(CCC(c2ccc(F)cc2)C2CCOC(C)(C)C2)C(=O)c2ccco2)cc1 (stereo unspecified) | -7 | -13 | -1 | 5 | 5.5* | -11 | 18* | 0
COC(=O)c1ccc(Cn2cnc3c(sc4nc(N5CCOCC5)c5c(c43)CCCC5)c2=O)o1 | -4 | 1 | 10 | -1 | 8.7* | -3 | 7.1* | -1
O=C1c2ccccc2C(=O)N1Cc1ccc2c(c1)OCO2 | 5 | -6 | -3 | -5 | -4 | -1 | / | /
Cc1ccc2cc(CN(CCCO)S(=O)(=O)c3cccc4nsnc34)c(=O)[nH]c2c1C | -7 | 0 | -11 | -1 | -3 | -6 | / | /
COc1ccc(CN=CC2=C(O)CNC2=O)cc1 | -11 | -1 | -6 | -1 | 34* | 15 | 43* | 0
O=S1(=O)CC(N2CCCC2)CN1CCc1ccccc1 (stereo unspecified) | / | / | / | / | 4 | 4 | / | /
Cc1ccc(-c2nc(CS(=O)(=O)CC(=O)N3CCc4ccccc4C3)c(C)o2)cc1 | 0 | -7 | -5 | 1 | -1 | 6 | / | /
O=C(c1ccco1)N1CCCC(N2CCN(c3ccccc3F)CC2)C1 (stereo unspecified) | 4 | -1 | 11 | 1 | 1 | -4 | / | /
Cc1ccccc1C(=O)Nc1ccnc(-c2ccncc2)n1 | -3 | 8 | 5 | 7 | 0 | 5 | / | /
N=C1/C(=C/c2coc3ccccc3c2=O)C(=O)N=C2SC(c3ccco3)=NN12 | / | / | / | 15 | -2 | -326 | / | /
Cc1nc2ccccc2n1CC(=O)c1ccc(O)c(O)c1 | 6 | 11 | -10 | 2 | 33* | 1 | 21* | 6.6*
COc1ccc(-n2nnnc2SCC(=O)c2cc3ccccc3o2)cc1 | 2 | -15 | -1 | 8 | -6 | -20 | / | /
